TRPM1 prom inh: MITF TRPM1 promoter inhibition in SK-MEL-5 cells | SK-MEL-5 TRPM1 promoter luciferase, 24 h | inhibition, % at 12.5 µM | AID 488899 | 330,000 tested, 0.83% active;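 active means mean inhibition across replicates of 60% or more, whatever share of single replicates reaches that level; inconclusive means some that reach 60%, reason not given; inactive means mean inhibition across replicates below 60%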
Wnt act: Wnt/beta-catenin pathway activation | Wnt/beta-catenin reporter cell assay, activator, plate reader | activation, % at 9.35 µM | 300,000 tested, 1.2% active | AID 743398; in the data active means activation above about 30%, passing the limit was not always enough; inconclusive means no clear call, values can overlap the other calls
Statin myotox sup: protects C2C12 myotubes from simvastatin toxicity; 330,000 tested, 0.78% active; rescue of ATP level, % at 7.49 µM; AID 602340; ATP luminescence, 48 h; scaled: DMSO 0, geranylgeraniol control 100;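 active means mean ATP rescue above about 67%, or every replicate alone reaching that limit, limit read from the data, passing the limit was not always enough; inconclusive means no clear call, values can overlap the other calls; inactive means mean under the limit and some replicate under it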;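 further: myotubes were challenged with 10 µM simvastatin during compound exposure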
esBAF inh: blocks esBAF chromatin remodeling in mouse ES cells | Bmi1-luciferase knock-in reporter, 24 h; 100% = twice the neutral-well signal | 350,000 tested, 2% active | AID 602393 | reporter increase, % at 12.5 µM; in the data active means activation above about 40%; inconclusive means no clear call, values can overlap the other calls;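 further: a rise in the Bmi1 reporter signal indicates esBAF inhibition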
MITF TRPM1 HTS: MITF TRPM1 promoter activation in melanoma cells. 300,000 tested, 0.75% active. AID 588334. activation, % at 12.5 µM. SK-MEL-5 TRPM1-promoter luciferase, 24 h; % of positive control, neutral wells = 0;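 active means mean activation of at least 80% with every replicate also reaching 80%; inconclusive means mean reaches 80% but some replicate falls short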
EBV LMP1 NFkB: inhibitors of Epstein-Barr LMP1-induced NF-kappaB reporter | LMP1-induced NF-kappaB luciferase reporter cells, luminescence | inhibition, % at 12.5 µM | 350,000 tested, 0.69% active; in the data active means inhibition above about 41%; inconclusive means no clear call, values can overlap the other calls
Of the large screens only hits and unclear results are named; the others gave an inactive call. Rows were chosen to be rich in hits. Some 4% of all compounds tested hit in one or more screens of this group.

Oc1ccc(/C=N/Nc2ncc(Cl)cc2Cl)cc1	esBAF inh 44.3, MITF TRPM1 HTS 87.9
Cc1ccc(CS(=O)(=O)CC(C)(O)c2ccccc2)cc1 (stereo unspecified)	none
Cc1cc(=O)oc2cc(Oc3ncccc3[N+](=O)[O-])ccc12	none (no result: Statin myotox sup, esBAF inh)
CCc1ccc(OCCOCCN2CCN(C)CC2)cc1	none
O=C(NCc1ccccc1)C(c1ccco1)N(C(=O)c1csnn1)C1CC1 (stereo unspecified)	none
CCOC(=O)CSC1=N/C(=C\c2cccnc2)C(=O)N1c1ccc(OC)cc1	EBV LMP1 NFkB 56 (no result: Statin myotox sup, esBAF inh)
Nc1nnc(COc2ccc(Br)cc2Br)s1	esBAF inh 69
COC(=O)C1=COC(C)C2CN3CCc4c([nH]c5ccccc45)C3CC12 (stereo unspecified)	none
O=C(c1cc(-c2ccc(F)cc2)on1)N1CCCc2ccccc21	none
Cc1ccc(C)n1-n1cnc2sc(-c3ccccc3)cc2c1=O	none (no result: Wnt act)
Cc1c(Cl)cccc1N1C(=O)CC(Sc2ccccc2N)C1=O (stereo unspecified)	none (no result: TRPM1 prom inh, MITF TRPM1 HTS)
Cc1ccc(C(=O)CC(=O)c2ccccc2)cc1	esBAF inh inconclusive (no result: MITF TRPM1 HTS)
O=C(O)CCn1nnc2ccccc21	Wnt act 47 (no result: Statin myotox sup, esBAF inh)
COc1cccc(C2C(C#N)=C(N)Oc3cc(C)n(Cc4ccco4)c(=O)c32)c1 (stereo unspecified)	Statin myotox sup 142
COc1ccc(C(=O)c2oc3ccc(OC)cc3c2N)cc1	Wnt act 47, esBAF inh 86, MITF TRPM1 HTS 102
COc1cc(C)ccc1OCCCOc1c(Cl)cccc1Cl	none (no result: Statin myotox sup, esBAF inh)
CCN1CCCC1CNC(=O)C(=O)NC1CC1 (stereo unspecified)	none (no result: Wnt act, Statin myotox sup, esBAF inh)
COc1ccccc1-c1noc(-c2cccs2)n1	Statin myotox sup 223.5, esBAF inh 54.8, MITF TRPM1 HTS 120.8
COc1ccc(-c2nnc(SCC(C)C)o2)cc1	Wnt act 42 (no result: Statin myotox sup, esBAF inh)
Cc1ccc(NCc2nc3ccccc3n2C)cc1	esBAF inh 71.7 (no result: Wnt act, MITF TRPM1 HTS)
O=C(N/N=C/c1ccc(Cl)cc1Cl)Nc1ccccc1	none (no result: Wnt act, Statin myotox sup)
O=C(/C=C/c1ccc(Cl)cc1Cl)N1CCc2ccccc21	Wnt act 48.5 (no result: Statin myotox sup, esBAF inh)
Cc1cc(NC(=O)Nc2cc(C)nn2-c2ccccc2)n(-c2ccccc2)n1	none (no result: Wnt act)
CC(C)CCNC(=O)C1CCN(c2nc3ccccc3o2)CC1	none
COC(=O)c1sccc1NC(=O)Nc1ccc(C)cc1	esBAF inh 44.2
COCCN(CC(=O)NC1CCCCC1)C(=O)/C=C/C(=O)c1ccc(OC)cc1O	TRPM1 prom inh 94 (no result: Statin myotox sup, esBAF inh)
COc1ccc(S(=O)(=O)N2CCCCC2)cc1C(C)C	Statin myotox sup 113 (no result: Wnt act)
CC(=O)c1cc(F)c(N2CCCC2)cc1C	Statin myotox sup 101
O=C(NCc1ccc(F)cc1)C1CC(=O)N(C2CCCCC2)C1 (stereo unspecified)	none
CCN(C(=O)COC(=O)c1cccc2ccccc12)c1c(N)n(Cc2ccccc2)c(=O)[nH]c1=O	none
Cc1ccccc1S(=O)(=O)NC(=O)C1(C)CCN1C(=O)Cc1ccc(C(C)(C)C)cc1 (stereo unspecified)	none (no result: TRPM1 prom inh, MITF TRPM1 HTS, EBV LMP1 NFkB)
CC=Cc1ccc2n(c1=O)C[C@H]1[C@H](CO)[C@@H](C(=O)Nc3ccc(-c4ccccc4)cc3)N(CC)[C@@H]21 (mixture of isomers)	esBAF inh 46 (no result: TRPM1 prom inh, Wnt act, MITF TRPM1 HTS, EBV LMP1 NFkB)
O=C(CSc1nnc(-c2ccco2)n1-c1ccccc1)Nc1c(Cl)cc(Cl)cc1C(=O)O	none
CCN(CC)c1ccc(C=Nc2cccnc2Cl)c(O)c1	none
COc1cc(CNCCc2ccc(F)cc2)ccc1OCc1ccc(Cl)nc1	none (no result: Wnt act)
Cc1c(Nc2cc(Cl)c3nonc3c2[N+](=O)[O-])c(=O)n(-c2ccccc2)n1C	TRPM1 prom inh 102 (no result: Statin myotox sup, esBAF inh)
Cc1n[nH]c(=S)n1/N=C/c1cccc(OCc2ccccc2)c1	none (no result: Statin myotox sup, esBAF inh)
O=C(NC1=NCCS1)c1cccc(Br)c1	Wnt act 41.9, esBAF inh 48.3 (no result: MITF TRPM1 HTS)
O=C(COc1ccccc1Br)NC1CC1	none (no result: Statin myotox sup, esBAF inh)
C[C@@H]1CN([C@@H](C)CO)C(=O)c2cc(NC(=O)Nc3cccc4ccccc34)ccc2O[C@@H](C)CCCCO[C@@H]1CN(C)C(=O)NC1CCCCC1	none (no result: TRPM1 prom inh, Wnt act, MITF TRPM1 HTS, EBV LMP1 NFkB)
COc1ccc(/C=N/n2nnnc2N)c(OC)c1	none (no result: EBV LMP1 NFkB)
O=C1C(Cl)=C(Nc2ccccc2)C(=O)c2ccccc21	TRPM1 prom inh 90, EBV LMP1 NFkB 93 (no result: Wnt act, Statin myotox sup, esBAF inh)
Cc1cc(/C=C2\SC(=S)NC2=O)c(C)n1-c1cccc(O)c1	Wnt act 36 (no result: Statin myotox sup, esBAF inh)
O=C(Cc1ccc(F)cc1)NCC1CCCO1 (stereo unspecified)	none
CN(C)c1ccc(/C=C/c2cccc[n+]2[O-])cc1	none (no result: MITF TRPM1 HTS)
CC(=O)Cn1cnc2sc(-c3ccccc3)cc2c1=O	Wnt act 37, MITF TRPM1 HTS 88 (no result: Statin myotox sup, esBAF inh)
OCC(CO)c1cnnc2ccccc12	none
O=C(O)c1ccc(-c2noc(-c3cccc(F)c3)n2)cc1	Wnt act 45
CCCCC(CC)CN=C(N)NC(N)=NCCCCCCN=C(N)NC(N)=NCC(CC)CCCC (stereo unspecified)	TRPM1 prom inh 110 (no result: Wnt act)
O=C(/C=C/c1ccco1)Nc1scc(-c2ccccc2)c1C(=O)O	Wnt act 42 (no result: Statin myotox sup, esBAF inh)
Cc1ccc(NC(=O)c2ccc3snnc3c2)cc1C	esBAF inh inconclusive
CNC(=O)/C=C/c1cccc(C(F)(F)F)c1	none (no result: Statin myotox sup, esBAF inh)
C[n+]1c2n(c3ccccc31)N=C(c1ccc(-c3ccccc3)cc1)CS2	TRPM1 prom inh 82 (no result: Statin myotox sup, esBAF inh)
CCc1cc(C(=O)NNC(=S)Nc2cccc(C)c2)cs1	Wnt act 39, esBAF inh 50 (no result: MITF TRPM1 HTS)
CCCCn1c(=O)[nH]c(=O)c2c1nc(Cn1ncc(Cl)c(Cl)c1=O)n2CCC	TRPM1 prom inh 92
COc1ccc(OCc2cc(C(=O)N(C)Cc3nnc(C)o3)no2)c(Cl)c1	esBAF inh inconclusive
c1coc(CSc2ncnc3c2oc2ccccc23)c1	Wnt act 35.0, esBAF inh 55.8 (no result: MITF TRPM1 HTS)
Cc1cccc(-n2c(O)c(C=NC3CCS(=O)(=O)C3)c3ccccc3c2=O)c1 (stereo unspecified)	Statin myotox sup 138.0 (no result: Wnt act)
Cn1c(N)c(C(=O)COC(=O)c2ccccc2C(=O)c2ccccc2)c(=O)n(C)c1=O	none (no result: TRPM1 prom inh, MITF TRPM1 HTS)
O=C(O)c1ccccc1Nc1ccc([N+](=O)[O-])cc1C(=O)O	none (no result: Statin myotox sup, esBAF inh, MITF TRPM1 HTS)
O=c1[nH]cnc2sc(-c3ccccc3)cc12	esBAF inh 49
O=C(c1ccc(COc2ccccc2[N+](=O)[O-])o1)N1CCCCCC1	esBAF inh 55
CC(=O)c1sc(N/N=C\c2ccc(N(C)C)cc2)nc1C	none (no result: MITF TRPM1 HTS)
CC(O)CNCc1ccccc1C(F)(F)F (stereo unspecified)	Wnt act 41
CSc1ccc(S(=O)(=O)Nc2ccc(F)cc2)cc1	Statin myotox sup 93
CCC(C)SCc1nc2ccccc2[nH]1 (stereo unspecified)	Statin myotox sup 121.0, esBAF inh inconclusive (no result: Wnt act)
O=[N+]([O-])c1cnccc1NC1CCCCC1	none (no result: Statin myotox sup, esBAF inh)
N#C/C(=C\c1ccc(OCc2ccc(C(=O)O)cc2)cc1)C(=O)NCc1ccccc1	none
CC(=O)N(Cc1ccc(F)cc1)C1=C(NCCc2ccccc2)C(=O)c2ccccc2C1=O	TRPM1 prom inh 104.0, EBV LMP1 NFkB 75.8
